# Bioassay records deposited in PubChem BioAssay by several laboratories.
# A3G deaminase: blocks human APOBEC3G single-stranded DNA deamination | Q9HC16 | recombinant A3G, ssDNA deamination FAM/TAMRA fluorescence | inhibition, % at 20 µM | 330,000 tested, 0.28% active | AID 493012;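 active = inhibition of at least 40% at 20 µM, with no more than 30% in the related APOBEC3A deaminase screen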;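 also: plate controls were DMSO wells with A3G for no effect and wells lacking A3G enzyme for full effect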
# APOBEC3A inh: inhibitors of human APOBEC3A DNA deaminase; 330,000 tested, 0.41% active; P31941; AID 493011; inhibition, % at 20 µM; recombinant A3A, FAM/TAMRA ssDNA deamination fluorescence;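 active = at least 40% inhibition at 20 µM here, with at most 30% in a related deaminase screen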;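 also: plate controls were A3A with DMSO for no effect and wells lacking A3A enzyme for full effect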
# Target sequence (P31941 whole entry, looked up): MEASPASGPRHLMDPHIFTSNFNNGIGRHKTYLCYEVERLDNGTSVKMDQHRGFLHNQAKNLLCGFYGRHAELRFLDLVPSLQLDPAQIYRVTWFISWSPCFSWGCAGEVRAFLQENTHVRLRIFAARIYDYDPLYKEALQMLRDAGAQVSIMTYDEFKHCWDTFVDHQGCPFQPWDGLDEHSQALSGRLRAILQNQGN
# esBAF inh: blocks esBAF chromatin remodeling in mouse ES cells | 350,000 tested, 2% active | Bmi1-luciferase knock-in reporter, 24 h; 100% = twice the neutral-well signal | AID 602393 | reporter increase, % at 12.5 µM; in the data active = activation above about 40%;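 also: 0% = median of the plate's neutral control wells and 100% = double that signal; a rise in the Bmi1 reporter signal indicates esBAF inhibition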
# MITF TRPM1 HTS: increases MITF-driven TRPM1 promoter luciferase signal; SK-MEL-5 TRPM1-promoter luciferase, 24 h; % of positive control, neutral wells = 0; activation, % at 12.5 µM; 300,000 tested, 0.75% active; AID 588334;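 active = mean activation of at least 80% with every replicate also reaching 80%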;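 also: 0% = neutral control wells and 100% = parthenolide positive control wells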
# PHOSPHO1 inh: PHOSPHO1 (human) inhibition; recombinant PHOSPHO1, absorbance phosphatase assay; inhibition, % at 13.3 µM; 290,000 tested, 1.1% active; AID 1565; in the data active = inhibition above about 60%
# Target sequence (Q8TCT1 whole entry, looked up): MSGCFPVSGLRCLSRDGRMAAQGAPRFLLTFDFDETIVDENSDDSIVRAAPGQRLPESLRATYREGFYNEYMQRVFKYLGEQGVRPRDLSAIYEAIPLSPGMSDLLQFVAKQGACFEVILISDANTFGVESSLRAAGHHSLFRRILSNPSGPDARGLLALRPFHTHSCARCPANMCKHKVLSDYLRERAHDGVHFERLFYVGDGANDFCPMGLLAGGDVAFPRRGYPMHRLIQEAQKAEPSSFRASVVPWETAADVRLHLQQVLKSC
# Wnt act: activators of Wnt/beta-catenin signaling; Wnt/beta-catenin reporter cell assay, activator, plate reader; activation, % at 9.35 µM; 300,000 tested, 1.2% active; in the data active = activation above about 30%, passing the limit was not always enough;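 also: 0% = neutral control wells and 100% = positive control wells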
# The depositor's hits bear a star; ? = inconclusive; nt = no result shown. Most compounds without a hit are left out; they make up all but 3.6% or so of the library.
SMILES,A3G deaminase,APOBEC3A inh,esBAF inh,MITF TRPM1 HTS,PHOSPHO1 inh,Wnt act
Cc1ccc(S(=O)(=O)N(Cc2cc3cc4c(cc3[nH]c2=O)OCCO4)CC2CCCO2)cc1 (stereo unspecified),-7.8,-3.8,9.6,-11.8,3.9,9.5
C/C(=N\Nc1nccnc1Cl)c1ccc(F)cc1,-6.8,-2.0,nt,57.9,49.0,9.2
CC(=O)N(C)C[C@@H]1Oc2ncc(/C=C/c3ccccc3)cc2C(=O)N([C@H](C)CO)C[C@H]1C,nt,nt,2.5,nt,nt,nt
Cc1ccc(NS(=O)(=O)c2ccc3c(c2)NC(=O)CCS3)c(Br)c1,-6.5,-5.8,-1.0,0.1,64.9*,0.6
Nc1ncc(Br)cc1S(=O)(=O)NC1CCCCC1,-1.9,-2.4,2.9,0.9,72.5*,0.1
Cn1c2ccccc2c(=O)c2ccc(Cl)cc21,nt,nt,30.7,nt,nt,5.2
O=C(CSc1ncn[nH]1)N1N=C2/C(=C/c3ccco3)CCCC2C1c1ccco1 (stereo unspecified),-5.8,1.9,25.6,nt,87.4*,-6.4
O=S(=O)(N[C@H]1CC[C@H](CCn2cc(-c3ccccn3)nn2)O[C@@H]1CO)c1cccc(F)c1,nt,nt,2.9,nt,nt,nt
CNC(=O)C[C@H]1CC[C@H]2[C@H](COc3ccc(NC(=O)Nc4cc(C)cc(C)c4)cc3C(=O)N2C)O1,nt,nt,-2.1,nt,nt,nt
COc1ccc(NC2=Nc3ccccc3CC2)cc1,2.5,4.2,8.9,91.1*,-36.8,39.5*
CCN(CC(=O)Nc1c(F)cccc1F)C(=O)c1ccc(=O)n(Cc2ccccc2)n1,-1.4,2.8,-0.6,-3.1,42.8,-1.4
O=C(Nc1ccc(N2CCOCC2)c(Cl)c1)c1ccccc1F,-5.9,-3.8,103.3*,?,12.1,nt
COc1cc(NC(=S)NCc2cccnc2)cc(OC)c1OC,1.7,-3.5,nt,-8.9,62.8*,1.5
O=c1c2ccccc2oc2ccc(-c3ccc4[nH]ccc4c3)cc12,-5.9,-2.0,33.8,112.6*,nt,-3.1
Cc1ccc2nc(NC(=O)C3CC3C)sc2c1 (stereo unspecified),0.5,-4.5,71.7*,49.1,46.2,27.6
CC(=O)N(C)C[C@@H]1Oc2ncc(C#CCc3ccccc3)cc2C(=O)N([C@@H](C)CO)C[C@H]1C,nt,nt,-2.4,nt,nt,nt
CC(C)CNS(=O)(=O)c1ccc(C(=O)Nc2ccc3c(c2)OCCO3)cc1,-4.2,-3.4,91.2*,59.2,25.5,nt
CCOc1cc(C)ccc1OCc1nnc(SCC(=O)c2cccc([N+](=O)[O-])c2)n1CC,-3.7,-7.1,-1.4,-12.8,87.7*,nt
Nc1nc(SCc2ccccc2Cl)[nH]c(=O)c1-c1ccccc1,6.5,2.4,14.1,6.2,12.7,nt
CCc1ccc(OCc2n[nH]c(=S)n2Cc2ccccc2)cc1,-4.7,-2.1,8.8,17.0,89.7*,-2.9
C[C@@H]1CN([C@@H](C)CO)S(=O)(=O)c2ccc(-c3ccccc3)cc2O[C@H]1CN(C)CC1CCCC1,nt,nt,-6.4,nt,nt,nt
C/C(=N/NC(=O)c1cc(C(C)C)[nH]n1)c1cccs1,-3.4,1.2,-40.3,13.6,0.9,33.1*
C[C@@H]1CCCCO[C@@H](CN(C)Cc2ccc3c(c2)OCO3)[C@@H](C)CN([C@H](C)CO)C(=O)c2cc(NS(C)(=O)=O)ccc2O1,nt,nt,1.5,nt,nt,nt
O=C(N[C@H]1C=C[C@H](CC(=O)N2CCOCC2)O[C@@H]1CO)c1cccc(F)c1,nt,nt,-6.3,nt,nt,nt
CC(=O)c1cccc(Nc2nc(-c3cccnc3)cs2)c1,-4.5,-8.0,54.2*,nt,18.7,16.8
S=c1[nH]nc(-c2ccc(Cl)cc2)n1Cc1ccccc1,29.7,1.3,-2.4,2.7,-1.2,-0.9
COCC(=O)Nc1ccc2c(c1)C(=O)N(C)[C@H]1CC[C@H](CC(=O)NCc3ccccc3Cl)O[C@@H]1CO2,nt,nt,-2.9,nt,nt,nt
COc1ccc(NC(=O)c2cccc(F)c2)cc1Cl,-1.6,-13.1,77.2*,59.2,6.3,nt
COc1ccc2c(CN3CCCCCCC3)cc(=O)oc2c1,nt,nt,48.5*,nt,nt,1.2
